# Reference: PubChem BioAssay AID1942 (Johns Hopkins Ion Channel Center, 2009)
# The campaign covered roughly 2,400 compounds. About 580 (24%) were called active.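 Rule for the calls: active = activity change at or above the mean plus 3 SD of buffer wells without dofetilide, per plate; inactive = the rest.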 Not all results are given here.
# Target: Potassium voltage-gated channel subfamily KQT member 2 (Rattus norvegicus) (UniProt O88943)
# Assay: KCNQ2 potentiation in CHO cells – cell-based, FluxOR thallium flux, counter-screen for hERG block protector project, confirmation (AID 1942);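 note: normalized value minus buffer-control mean plus three SD of buffer wells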
# Settings: FluxOR thallium flux fluorescence, at 10 µM, stronger effect = higher value
# Chain of Potassium voltage-gated channel subfamily KQT member 2 (Rattus norvegicus) (O88943 whole entry, looked up): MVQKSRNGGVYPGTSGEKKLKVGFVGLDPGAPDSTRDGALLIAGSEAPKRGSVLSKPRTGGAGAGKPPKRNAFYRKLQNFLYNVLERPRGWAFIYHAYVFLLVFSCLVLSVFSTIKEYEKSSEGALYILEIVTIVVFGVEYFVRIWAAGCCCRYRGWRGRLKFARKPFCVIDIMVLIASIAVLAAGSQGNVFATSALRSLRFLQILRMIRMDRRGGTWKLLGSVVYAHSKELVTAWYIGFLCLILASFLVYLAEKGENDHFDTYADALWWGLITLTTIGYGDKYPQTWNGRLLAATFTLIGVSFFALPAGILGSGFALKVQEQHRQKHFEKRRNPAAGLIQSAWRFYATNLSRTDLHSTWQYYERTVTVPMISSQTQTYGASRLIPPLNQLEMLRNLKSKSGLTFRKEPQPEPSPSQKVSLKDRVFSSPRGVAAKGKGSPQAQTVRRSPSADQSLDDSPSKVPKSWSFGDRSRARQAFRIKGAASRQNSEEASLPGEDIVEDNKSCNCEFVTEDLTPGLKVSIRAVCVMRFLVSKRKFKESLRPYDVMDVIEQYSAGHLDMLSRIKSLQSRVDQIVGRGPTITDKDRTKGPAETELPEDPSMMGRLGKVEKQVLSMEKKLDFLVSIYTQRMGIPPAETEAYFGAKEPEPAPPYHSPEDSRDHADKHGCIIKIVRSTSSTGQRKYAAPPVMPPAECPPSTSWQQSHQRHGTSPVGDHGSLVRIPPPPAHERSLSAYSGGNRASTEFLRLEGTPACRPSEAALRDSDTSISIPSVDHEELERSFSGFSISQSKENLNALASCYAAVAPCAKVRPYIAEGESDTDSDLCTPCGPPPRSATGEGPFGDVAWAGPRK
row,Structure (SMILES),"activity change, less the hit threshold"
1,COc1ccc(N2C(=O)/C(=C/c3cccs3)NC2=S)cc1,-15.1% (inactive)
2,CC1CCN(C(=S)NC(=O)c2cccc([N+](=O)[O-])c2)CC1,5.8% (active)
3,Cc1cc(-c2csc3nc[nH]c(=S)c23)cc(C)c1C,33.7% (active)
4,Clc1ccc(Nc2ccc(Cl)nn2)cc1,7.4% (active)
5,Cn1cc([N+](=O)[O-])c(C(=O)N/N=C\c2c[nH]c3ccccc23)n1,-15.5% (inactive)
6,Cc1cccc(N=Cc2cc(Br)cc(Cl)c2O)c1,30.4% (active)
7,O=C(NN1C(=O)C2C(c3ccccc3)C=CC(c3ccccc3)C2C1=O)c1ccncc1 (centres undefined),-42.5% (inactive)
8,O=C(COc1ccccc1[N+](=O)[O-])Nc1cc(Cl)ccc1C(=O)O,-11.3% (inactive)
9,O=C(c1cc2c(s1)-c1ccccc1OC2)N1CCCC1,-12.6% (inactive)
10,c1ccc(OCc2nn3c(Cn4cnc5ccccc54)nnc3s2)cc1,-20.8% (inactive)
11,CNC(=O)CSc1nnc(-c2ccco2)n1-c1ccc(C)cc1,-16.3% (inactive)
12,CNC(=O)c1cc(C(=O)c2ccc(F)cc2C(F)(F)F)c[nH]1,-11.8% (inactive)
13,COc1ccccc1C(=O)NNC(=O)C(=O)NC1CCCCC1,49.7% (active)
14,CCOC(=O)C1=NN(C(=O)c2ccccc2)C(O)(c2ccc(C)cc2)C1 (centres undefined),2.6% (active)
15,CC(C)OC(=O)c1c(NS(=O)(=O)c2ccccc2)sc2c1CCCC2,9.1% (active)
16,N#Cc1c(-c2ccc(Cl)cc2)cc(-c2cccs2)nc1SCC(=O)O,-24.7% (inactive)
17,O=C(NCCc1nnc2ccc(NCc3ccc(Cl)cc3)nn12)c1ccccc1,-7.7% (inactive)
18,Cc1cc(C(=O)CCC(=O)NC(C)c2ccc(S(N)(=O)=O)cc2)c(C)s1 (centres undefined),-10% (inactive)
19,O=c1c2cc(Cl)ccc2nc(-c2ccc([N+](=O)[O-])cc2)n1O,31.4% (active)
20,OC(CNCC(c1ccc(Cl)cc1Cl)c1c[nH]c2ccccc12)c1ccccc1 (centres undefined),-43.4% (inactive)
21,Cc1cc(C)c2nc(NC(=O)C3CCCO3)sc2c1 (centres undefined),-17% (inactive)
22,CC1CCN(C(=O)CSc2nnc(CNC(=O)c3ccco3)o2)CC1,-12.8% (inactive)
23,Nc1ncnc(Oc2cccc3cccnc23)c1[N+](=O)[O-],-25.4% (inactive)
24,COc1cccc(-c2cc(C(F)(F)F)nc(N3CCCCC3)n2)c1,-10.8% (inactive)
25,S=c1nc[nH]c2c1sc1nc(N3CCOCC3)c3c(c12)CCCC3,43.5% (active)

row,Structure (SMILES),"activity change, less the hit threshold"
1,COC(=O)c1c(N2C(=O)CC(Sc3ncccc3C(=O)O)C2=O)sc(C)c1C (centres undefined),-12.9% (inactive)
2,COC(=O)Cn1c(=O)c(=O)n(CC(=O)OC)c2ccccc21,-18.3% (inactive)
3,CCCCNC(=S)NC(=O)c1ccc([N+](=O)[O-])cc1,22.9% (active)
4,O=C(NC(C(=O)c1ccccc1)n1cnccc1=O)c1ccccc1 (centres undefined),-8.7% (inactive)
5,O=C(NC(=S)Nc1nc(-c2ccc([N+](=O)[O-])cc2)cs1)c1ccco1,20.1% (active)
6,Cc1ccc(Oc2ccc(OCC(=O)NC(CC(C)C)C(=O)O)cc2)cc1 (centres undefined),-14.9% (inactive)
7,Cc1cc2nccc(-c3ccc(Cl)cc3Cl)n2n1,-9.7% (inactive)
8,C=CCn1c(=S)[nH]c2sc3c(c2c1=O)CCC3,34.8% (active)
9,Cc1cccc(-n2c(=S)[nH]c3sc4c(c3c2=O)CCc2ccccc2-4)c1,-19.9% (inactive)
10,CC(C)NC(=O)Nc1n[nH]c(Nc2ccc(Cl)cc2)n1,13.2% (active)
11,CCC1(C(=O)O)NC(c2cc(OC)ccc2O)C2C(=O)N(Cc3ccccc3)C(=O)C21 (centres undefined),-9.2% (inactive)
12,O=c1[nH]n2c(=O)c3c([nH]c2c1N=Nc1ccccc1)CCC3,-11.6% (inactive)
13,COC(=O)Cc1[nH]n(-c2nc3ccccc3s2)c(=O)c1C(C)=Nc1ccc(C)cc1,-15.8% (inactive)
14,CN(CC(=O)Nc1ccc(Cl)cc1)C(=O)c1cccc(S(=O)(=O)NCc2ccccc2)c1,-17.3% (inactive)
15,O=C(N/C(=C/c1ccc2c(c1)OCO2)C(=O)N1CCOCC1)c1cccs1,-18.2% (inactive)
16,Cc1ccc(Cn2c(O)c(N=NC(=S)Nc3ccccc3F)c3ccccc32)cc1,-11.4% (inactive)
17,CCN1C(=O)/C(=C\c2ccc(-c3cccc(C(=O)OC)c3)o2)SC1=Nc1ccc(C(=O)O)cc1,-22.8% (inactive)
18,COc1cccc(CN(C)CC2CCCN(CCc3ccc(Cl)cc3)C2)c1OC (centres undefined),-26.8% (inactive)
19,O=C1NC(=O)/C(=C/c2cc3c(cc2Br)OCO3)S1,-28.6% (inactive)
20,Cc1[nH]c(=S)c(C#N)c(C)c1Cc1ccc(Cl)cc1Cl,-7.1% (inactive)
21,COc1ccc(NC(=S)NC(NC(=O)c2cccc3ccccc23)C(Cl)(Cl)Cl)c([N+](=O)[O-])c1 (centres undefined),-21.8% (inactive)
22,Cc1cc(NC(=O)Cn2c(=O)n(Cc3ccccc3)c(=O)c3ccccc32)no1,-19.9% (inactive)
23,NC(=O)c1cccnc1Nc1cccc([N+](=O)[O-])c1,-14.1% (inactive)
24,Cc1cc(N2CCN(C)CC2)nc(N2CCOCC2)n1,-10% (inactive)
25,CCC(C)(C)NC(=O)c1ccc(Sc2nncn2C)c([N+](=O)[O-])c1,-20.1% (inactive)

row,Structure (SMILES),"activity change, less the hit threshold"
1,Nc1nc2c(s1)CCc1c-2cnn1-c1ccccc1,-29.6% (inactive)
2,CCCCCOc1ccc(C2C(C(C)=O)=C(C)Nc3ncnn32)cc1OC (centres undefined),-11.7% (inactive)
3,CCn1c2ccccc2c2cc(NC(=O)COc3ccccc3)ccc21,-20.7% (inactive)
4,O=C(NCc1ccco1)c1ccc(OCC2CCCO2)cc1 (centres undefined),-26.4% (inactive)
5,COc1ccc(NC(=O)c2cn(-c3ccccc3)nc2-c2ccncc2)cc1,-9.7% (inactive)
6,CCOC(=O)NC(=S)Nc1ccc(C(C)(C)C)cc1,1% (active)
7,Cc1ccccc1CC(=O)NC1CCN(Cc2ccccc2)CC1,-25.3% (inactive)
8,COc1ccc(C(=O)NC(=S)N(Cc2ccccc2)Cc2ccccc2)cc1,28.4% (active)
9,C=CCn1c2ccccc2c(=O)c2cc(C#Cc3ccsc3)ccc21,-16% (inactive)
10,O=[N+]([O-])c1cccc(/C=N/N=C\c2ccccc2)c1,-20.8% (inactive)
11,O=[N+]([O-])c1cccnc1Sc1n[nH]c(-c2ccc(Cl)cc2)n1,-16.6% (inactive)
12,COc1cccc(C(=O)Nc2cccc(-c3ccc(N4CCOCC4)nn3)c2)c1,-17.8% (inactive)
13,Fc1ccc2nc(Nc3nc4c(F)cc(F)cc4s3)sc2c1,-10.7% (inactive)
14,COc1ccc(Cl)cc1C(=O)NNC(=S)NC(=O)/C=C/c1ccco1,-17% (inactive)
15,Cc1ccnc(N2CCC(C(=O)Nc3ccc(Oc4ccccc4)cc3)CC2)n1,-22% (inactive)
16,CCOc1ccc(C(=O)NC(=S)N(Cc2ccccc2)Cc2ccccc2)cc1,-5.6% (inactive)
17,CN(C1=C(NC(=O)c2ccccc2)C(=O)c2ccccc2C1=O)C1CCS(=O)(=O)C1 (centres undefined),-3.2% (inactive)
18,S=c1nc(COc2ccccc2)[nH]c2ccccc12,131% (active)
19,C=C(C)C1CC=C(C)/C(=N/NC(=O)CCC(=O)Nc2ccccc2Cl)C1 (centres undefined),-11.1% (inactive)
20,CN(C)CCOC(=O)C1(c2ccccc2)CCCC1,-12.9% (inactive)
21,O=C(CN1CCCCCC1)Nc1ccc(Oc2ccccc2)cc1,-20.3% (inactive)
22,COc1ccc(/C=C/c2cc(=O)c3cc(Cl)ccc3o2)cc1,-18.8% (inactive)
23,CCC[C@H]1COCCS(=O)(=O)N1Cc1ccc(Br)cc1,-9.4% (inactive)
24,COc1ccc(C(C(=O)NC(C)(C)C)N(C(=O)CCC(=O)Nc2cc(C)on2)c2cccc(F)c2)cc1 (centres undefined),-14.9% (inactive)
25,O=C(NC(=S)Nc1nc2ccccc2s1)c1ccco1,40.4% (active)

row,Structure (SMILES),"activity change, less the hit threshold"
1,COc1cc(NC(=O)c2ccccc2)c(OC)cc1NC(=O)Cc1ccc(Br)cc1,12.3% (active)
2,Nc1ccc(C(=O)OCC(=O)N2CCN(C(=O)c3ccco3)CC2)cc1[N+](=O)[O-],-23.4% (inactive)
3,COc1cccc2sc(Nc3nc(-c4ccccn4)cs3)nc12,20.3% (active)
4,CSc1nc(-c2ccccc2)[nH]c(=S)c1C(C)=O,72.6% (active)
5,CSC(=S)N/N=C/c1ccc(Br)cc1,-6.8% (inactive)
6,O=C(NC(=S)NNC(=O)c1cccs1)c1ccc(Br)o1,-12.6% (inactive)
7,O=C(N=C1SC2CS(=O)(=O)CC2N1c1cccc(Cl)c1Cl)C1CCCO1 (centres undefined),-21.2% (inactive)
8,COc1ccc2nc(-n3c(O)c(C4=c5ccccc5=NC4=O)[nH]c3=S)sc2c1,-16.8% (inactive)
9,COc1ccc(-c2cc(C(=O)N3CCCC3)no2)cc1,-9% (inactive)
10,COC(=O)C1=C(C)N(CC2CCCO2)C(=O)/C1=C\c1ccc(O)cc1 (centres undefined),-0.1% (inactive)
11,CC(C)CNC(=S)NC(=O)c1ccc(Cl)cc1,-3.9% (inactive)
12,O=C(OCc1ccc(F)cc1)c1cc(S(=O)(=O)N2CCCCC2)ccc1N1CCOCC1,-12.7% (inactive)
13,CC(=O)c1cccc(NC(=O)NCc2cccs2)c1,-14.9% (inactive)
14,O=C(NC(=S)NCCC1=CCCCC1)c1ccc(Br)o1,3.5% (active)
15,O=C(c1n[nH]c2c1CCCC2)n1ccnc1,-12.7% (inactive)
16,COc1ccc(COC(=O)C2CCN(S(=O)(=O)c3cccs3)CC2)cc1,-20.1% (inactive)
17,CC1=NN(c2nc(-c3ccccc3)cs2)C(=O)C1N=Nc1ccccc1 (centres undefined),-28% (inactive)
18,O=C(CNC(=O)c1ccccc1)NCc1ccc(Cl)cc1,-10.7% (inactive)
19,Fc1cccc(C2NN=C(c3ccccc3)S2)c1 (centres undefined),-7.2% (inactive)
20,Cc1ccc(/C=C/C(=O)C2C(=O)c3ccccc3C2=O)cc1,48.1% (active)
21,O=C(NC(=S)N1CCN(c2c(Cl)cccc2[N+](=O)[O-])CC1)c1cccs1,7.2% (active)
22,O=C(NC(=S)N(CCCCO)C1CCCCC1)c1sc2ccccc2c1Cl,26% (active)
23,COCCCNC(=O)CCc1nnc(Cc2ccc(-c3ccccc3)cc2)o1,-5.1% (inactive)
24,Fc1cccc(/C=N/Nc2ccc3ccccc3n2)c1,-17.9% (inactive)
